In all, about 140,000 compounds went through this assay and about 860 (0.61%) were called active. This excerpt belongs to a sample that is enriched for actives. A number with no mark means an inactive call. Rule as the data show it: active = inhibition above about 25%; inactive = the rest.

E3 ubiquitin-protein ligase RBX1 (Homo sapiens) + Cullin-1 (Homo sapiens), sequence (P62877 whole entry, looked up): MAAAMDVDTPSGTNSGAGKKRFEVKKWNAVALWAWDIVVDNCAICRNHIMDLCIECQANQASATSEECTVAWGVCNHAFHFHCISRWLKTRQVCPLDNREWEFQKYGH
E3 ubiquitin-protein ligase RBX1 (Homo sapiens) + Cullin-1 (Homo sapiens), sequence (Q13616 whole entry, looked up): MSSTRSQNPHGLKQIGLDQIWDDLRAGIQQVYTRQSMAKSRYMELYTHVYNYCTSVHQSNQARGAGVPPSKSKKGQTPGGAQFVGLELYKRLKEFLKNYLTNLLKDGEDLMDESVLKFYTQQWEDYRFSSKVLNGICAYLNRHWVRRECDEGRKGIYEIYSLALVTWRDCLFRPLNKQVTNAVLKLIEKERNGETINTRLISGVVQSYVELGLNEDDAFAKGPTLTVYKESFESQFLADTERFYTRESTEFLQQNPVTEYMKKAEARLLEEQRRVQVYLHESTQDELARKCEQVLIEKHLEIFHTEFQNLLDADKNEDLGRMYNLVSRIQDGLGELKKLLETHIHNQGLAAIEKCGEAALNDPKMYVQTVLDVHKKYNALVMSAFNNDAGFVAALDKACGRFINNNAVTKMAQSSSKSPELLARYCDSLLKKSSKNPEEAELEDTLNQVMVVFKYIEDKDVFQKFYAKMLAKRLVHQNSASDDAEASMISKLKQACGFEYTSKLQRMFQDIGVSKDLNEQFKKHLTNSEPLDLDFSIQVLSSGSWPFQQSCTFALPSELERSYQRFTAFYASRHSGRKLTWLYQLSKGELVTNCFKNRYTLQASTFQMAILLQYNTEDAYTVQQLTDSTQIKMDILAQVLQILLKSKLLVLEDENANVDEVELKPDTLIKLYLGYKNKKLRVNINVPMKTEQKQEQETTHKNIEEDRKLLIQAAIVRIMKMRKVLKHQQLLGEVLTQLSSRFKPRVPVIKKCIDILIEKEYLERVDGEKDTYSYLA

The experiment addresses E3 ubiquitin-protein ligase RBX1 (Homo sapiens) + Cullin-1 (Homo sapiens) (UniProt P62877+Q13616). As to the kind of experiment: inhibitors of human ROC1-CUL1 ubiquitin ligase activity (AID 1347404). As to conditions: in vitro K48 di-Ub FRET, acceptor:donor ratio, 45 min; at 10 µM; stronger effect = higher value.
With `O=C(O)CSCC(=O)Nc1nccs1`, the inhibition (in general, the relative decrease from the control value, in per cent) is -17.6%.

For `COc1ccc(C(Nc2cc(C)ccn2)c2ccc3cccnc3c2O)c(OC)c1OC` (stereo not given), the inhibition was 2.02%.

With `COc1ccccc1-c1nc(CN2CCCC2c2n[nH]c(=O)[nH]2)c(C)o1` (stereo not given), the inhibition is -4.69%.

For `O=C(/C=C/c1ccccc1)Oc1cccc(C(=O)Nc2nc3ccccc3[nH]2)c1`, the inhibition was 14.2%.

For `O=C(O)c1cc2c(s1)C=Cc1ccccc1C2`, the inhibition was 4.96%.

Regarding `CC1(C)N=C(SCc2ccccc2Cl)c2ccccc2N1`, the inhibition was -9.73%.

As for `O=C(NC(=S)N1CCCC1)c1ccc(Br)o1`, the inhibition was 4.57%.

For `CCOc1cccc(CC(=O)N2CCc3c([nH]c4ccccc34)C2c2ccc(F)cc2)c1OCC` (stereo not given), the inhibition was 1.07%.

With `CN1C(=O)C(C(=NCc2ccccc2)c2nn[nH]n2)C(=O)c2ccccc21` (stereo not given), the inhibition was 2.67%.

As to `CCn1c2ccccc2c2cc(NS(=O)(=O)c3ccc(Cl)nc3)ccc21`, the inhibition is -11.1%.

As to `N#CC1=C2c3ccccc3CCC2C(c2ccco2)=NC1=O` (stereo not given), the inhibition was 42% (active).

As to `COc1ccc2c(c1)CCCN2Cn1nc(COc2ccc(C3CCCCC3)cc2)n(C)c1=S`, the inhibition is 0.371%.

Turning to `O=C(CSc1nc2scc(-c3ccccc3)c2c(=O)n1-c1ccccc1)c1ccccc1F`, the inhibition is 8.07%.

As to `CC(=O)N1N=C(c2ccc(Cl)cc2Cl)CC1c1ccccc1` (stereo not given), the inhibition is -1.24%.

Turning to `CCC(C)C(=O)Nc1ccc(I)cc1` (stereo not given), the inhibition was 3.94%.

Take `CCCc1sc(-n2c(C)cc(/C=C3/C(=O)NC(=S)N(C)C3=O)c2C)c(C#N)c1C`: the inhibition is 76.1% (active).

`Cc1ccc(N=C2S/C(=C\c3cc(Cl)ccc3O)C(=O)N2C)cc1C`: the inhibition is -0.425%.

In the case of `CCOc1cc(/C=C2/C(=O)NN(c3ccc(CC)cc3)C2=O)c(Br)c(Br)c1O`, the inhibition was 54.1% (active).

As for `COc1ccc(C(=O)CC=Nc2ccc(Oc3ccccc3Cl)cc2)cc1OC`, the inhibition was 11.3%.

`CCN=C1CC=C(Br)C=C(C(=O)/C=C/c2ccccc2OC)C1=O`: the inhibition was 101% (active).

For `Nc1scc2c1c(=O)oc1ccccc12`, the inhibition is 57% (active).

For the compound `CC(=O)Nc1ccc(OC(=O)c2cccc(C)c2)cc1`, the inhibition is -0.55%.

Consider `Nc1nc2cccnc2cc1Br`, for which the inhibition is 1.54%.

Consider `COC(=O)c1cc2ccccc2n1C`, for which the inhibition is -2.5%.

Consider `COCC(=O)N1CCCC(C(=O)c2cccc(C(F)(F)F)c2)C1` (stereo not given), for which the inhibition is 11%.

On to `COc1ccc(-c2n[nH]c(=O)c3ccccc23)cc1`, for which the inhibition is 0.605%.

As for `O=C(/C=C/c1ccc([N+](=O)[O-])o1)c1ccco1`, the inhibition was -10.2%.

For the compound `COCCN(C)C(=O)c1cc(NC(=O)c2ccccc2)cc2ncn(C3CCCC3)c12`, the inhibition is 12.6%.

As for `C/C(=N\O)c1sc2nc3ccccc3n2c1C`, the inhibition was 26.5% (active).

Turning to `Clc1ccc(COn2nnc3ccccc32)cc1Cl`, the inhibition is -0.0969%.

Turning to `COCCCNC(=O)c1ccc2c(c1N)C(=O)c1ccccc1C2=O`, the inhibition was 5.03%.

As to `COc1ccc(F)c(-c2nc(CN(C)Cc3nonc3C)c(C)o2)c1`, the inhibition was 3.31%.

In the case of `CCOC(=O)CNc1nc2ccccc2n2c(C)nnc12`, the inhibition was -3.19%.

In the case of `Cc1ccccc1OC(C)C(=O)Nc1nccs1` (stereo not given), the inhibition was 0.702%.

With `Cc1cccc(-n2c(C)c(C)n3c4c(=O)n(CCCO)c(=O)n(C)c4nc23)c1`, the inhibition is -0.432%.

`CC(C)NC(=O)Cc1coc2ccc(C(C)(C)C)cc12`: the inhibition is 5.19%.

With `COc1cc(C(=O)N/N=C(/C)c2cccnc2)cc(OC)c1OC`, the inhibition is -15.1%.

Take `Cc1ccccc1CS(=O)(=O)N1CCC(Cc2ccccc2)CC1`: the inhibition is 8.78%.

Turning to `Cc1scc(Cc2csc(C)c2C)c1C`, the inhibition was -4.02%.

Regarding `O=C(O)c1ccccc1C(=O)Nc1ccc(-c2cn3ccsc3n2)cc1`, the inhibition was 10.3%.

For the compound `O=C(O)c1ccc2c(c1)[C@@H]1C=CC[C@@H]1[C@H](c1ccc3c4c(cccc14)CC3)N2`, the inhibition was 99.3% (active).

`Cc1ccc(CCC(=O)NCc2ccc(Cl)cc2)cc1`: the inhibition is -2.97%.

Take `Cc1ccc(N=C/C=C/c2ccc([N+](=O)[O-])cc2)cc1`: the inhibition was 6.74%.

In the case of `CCOc1cc(Br)c(Br)c(C=Nc2cccc(NC(=O)c3ccc(Cl)cc3Cl)c2)c1O`, the inhibition was 13.5%.

On to `CCOC(=O)C1=C(C)N=c2s/c(=C\c3cc(C)n(-c4ccc(Br)cc4)c3C)c(=O)n2C1c1ccccc1Cl` (stereo not given), for which the inhibition was -10.4%.

As to `Clc1ccc(-c2csc(NN=C3c4ccccc4-c4ccccc43)n2)cc1`, the inhibition is -3.38%.

As for `CC(Oc1ccc(F)cc1)C(=O)NC(C)c1ccccc1` (stereo not given), the inhibition is -5.33%.

On to `COC(=O)c1ccccc1NC(=O)CCCC(=O)OCC(=O)c1ccc(Br)cc1`, for which the inhibition was 1.86%.

For `COc1ccccc1C(=O)Nc1ccnn1C1CCN(Cc2nccn2C)CC1`, the inhibition is 9.37%.

With `CCCOc1ccccc1/C=C1\C(=O)NN(c2cccc(Br)c2)C1=O`, the inhibition is 20%.

Turning to `O=C1C2CCCN2C(=O)N1CCCCN1CCN(c2cccc(C(F)(F)F)c2)CC1` (stereo not given), the inhibition is -6.27%.

In the case of `Cc1cc(C(=O)O)ccc1NCc1ccccc1`, the inhibition is 15.3%.

Turning to `CN(C)c1ccc(/C=C2\SC(=N)N(c3nccs3)C2=O)cc1`, the inhibition was -5.77%.

As for `Cc1[nH]nc2c1C(c1cccc(OCc3ccccc3Cl)c1)C(C#N)C(=N)O2` (stereo not given), the inhibition is -9.52%.

As to `CCNC(=O)N1CCNC(=O)C1CC(=O)N1CCN(c2ccc(OC)cc2)CC1` (stereo not given), the inhibition is 16.6%.

`N#CC1C(=N)OC2=C(CCC/C2=C/c2ccoc2)C1c1ccoc1` (stereo not given): the inhibition was 50.6% (active).

As for `Cc1cc(C)cc(N2CC(C(=O)N3CCc4ccccc4C3)CC2=O)c1` (stereo not given), the inhibition was 6.46%.

Regarding `O=C(c1ccco1)N(Cc1cccs1)c1ccc(O)cc1`, the inhibition was -0.924%.

Consider `N#Cc1ccc(-c2nc3cc(C#N)c(C#N)cc3nc2-c2ccccc2)cc1C#N`, for which the inhibition is 0.0365%.

On to `O=C(O)c1cc(-c2ccc(CC3=NC(=S)N(c4ccc(Cl)cc4)C3=O)o2)ccc1Cl`, for which the inhibition was 101% (active).

Values taken from PubChem BioAssay AID1347404 (Pan Lab, Icahn School of Medicine at Mount Sinai, 2020).
